This note sets out measurements from ChEMBL document CHEMBL2218924, “A broad activity screen in support of a chemogenomic map for kinase signalling research and drug discovery” (Biochem J, 2013).

Experiment [1] has as its target T1, Ephrin type-B receptor 1 (Homo sapiens) (UniProt P54762).
T1 sequence (whole entry): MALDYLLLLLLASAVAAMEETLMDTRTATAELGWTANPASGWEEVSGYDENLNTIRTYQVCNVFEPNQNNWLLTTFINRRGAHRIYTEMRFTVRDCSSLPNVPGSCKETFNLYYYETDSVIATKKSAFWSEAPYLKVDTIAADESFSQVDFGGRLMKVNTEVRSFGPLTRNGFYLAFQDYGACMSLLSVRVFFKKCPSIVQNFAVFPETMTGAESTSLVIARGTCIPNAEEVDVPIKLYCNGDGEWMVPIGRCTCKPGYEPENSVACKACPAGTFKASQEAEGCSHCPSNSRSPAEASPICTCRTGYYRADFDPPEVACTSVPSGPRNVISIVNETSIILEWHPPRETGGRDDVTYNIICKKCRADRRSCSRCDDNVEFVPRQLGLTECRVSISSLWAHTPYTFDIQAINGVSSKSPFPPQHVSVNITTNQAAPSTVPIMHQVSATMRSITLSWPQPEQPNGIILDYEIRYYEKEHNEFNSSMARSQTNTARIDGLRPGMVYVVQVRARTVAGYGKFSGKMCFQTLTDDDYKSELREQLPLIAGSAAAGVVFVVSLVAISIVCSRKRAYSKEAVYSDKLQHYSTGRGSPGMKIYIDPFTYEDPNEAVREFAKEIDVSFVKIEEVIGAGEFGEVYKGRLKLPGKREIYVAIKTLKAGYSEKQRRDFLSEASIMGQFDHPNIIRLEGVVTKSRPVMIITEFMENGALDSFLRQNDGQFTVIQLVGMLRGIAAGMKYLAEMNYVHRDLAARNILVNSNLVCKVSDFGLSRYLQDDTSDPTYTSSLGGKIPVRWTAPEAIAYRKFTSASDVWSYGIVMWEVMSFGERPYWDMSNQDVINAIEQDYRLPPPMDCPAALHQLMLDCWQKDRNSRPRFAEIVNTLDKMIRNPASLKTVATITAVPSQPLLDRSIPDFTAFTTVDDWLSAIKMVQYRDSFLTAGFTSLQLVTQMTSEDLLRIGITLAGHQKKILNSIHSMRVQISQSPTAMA
The conditions noted are these: at 10 µM.

For experiment [2], the target named is T2, Ephrin type-B receptor 2 (Homo sapiens) (UniProt P29323).
T2 sequence (whole entry): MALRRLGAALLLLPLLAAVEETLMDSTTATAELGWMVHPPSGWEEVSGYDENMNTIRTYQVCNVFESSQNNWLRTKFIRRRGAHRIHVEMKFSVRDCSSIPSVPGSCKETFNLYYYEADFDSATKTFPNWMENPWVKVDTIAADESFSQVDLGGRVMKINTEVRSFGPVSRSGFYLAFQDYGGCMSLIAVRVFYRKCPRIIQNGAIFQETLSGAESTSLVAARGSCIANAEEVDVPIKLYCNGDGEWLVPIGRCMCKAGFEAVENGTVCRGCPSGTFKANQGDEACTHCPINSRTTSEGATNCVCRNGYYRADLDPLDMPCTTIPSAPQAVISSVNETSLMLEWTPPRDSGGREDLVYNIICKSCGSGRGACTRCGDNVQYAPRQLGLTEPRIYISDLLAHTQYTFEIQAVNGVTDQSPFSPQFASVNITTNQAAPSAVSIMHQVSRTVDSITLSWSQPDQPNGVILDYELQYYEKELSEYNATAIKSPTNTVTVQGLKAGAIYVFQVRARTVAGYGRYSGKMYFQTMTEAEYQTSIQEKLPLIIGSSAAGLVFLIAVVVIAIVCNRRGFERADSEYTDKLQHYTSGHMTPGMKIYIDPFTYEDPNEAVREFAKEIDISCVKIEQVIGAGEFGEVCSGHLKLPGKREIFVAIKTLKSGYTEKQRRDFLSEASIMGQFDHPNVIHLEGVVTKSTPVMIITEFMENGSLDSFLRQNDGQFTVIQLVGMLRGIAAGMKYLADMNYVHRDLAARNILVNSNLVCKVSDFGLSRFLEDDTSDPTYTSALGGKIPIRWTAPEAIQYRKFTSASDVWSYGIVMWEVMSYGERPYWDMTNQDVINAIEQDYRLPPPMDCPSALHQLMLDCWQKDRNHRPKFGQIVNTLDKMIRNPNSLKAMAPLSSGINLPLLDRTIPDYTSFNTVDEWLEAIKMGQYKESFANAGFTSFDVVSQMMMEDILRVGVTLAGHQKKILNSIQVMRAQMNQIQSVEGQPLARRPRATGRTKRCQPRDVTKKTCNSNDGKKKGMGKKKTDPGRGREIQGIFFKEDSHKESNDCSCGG
The conditions noted are these: at 1 µM.

Experiment [3] deals with T2, Ephrin type-B receptor 2 (Homo sapiens). To be noted: at 10 µM.
Experiment [4] has as its target T3, Ephrin type-B receptor 3 (Homo sapiens) (UniProt P54753).
T3 sequence (whole entry): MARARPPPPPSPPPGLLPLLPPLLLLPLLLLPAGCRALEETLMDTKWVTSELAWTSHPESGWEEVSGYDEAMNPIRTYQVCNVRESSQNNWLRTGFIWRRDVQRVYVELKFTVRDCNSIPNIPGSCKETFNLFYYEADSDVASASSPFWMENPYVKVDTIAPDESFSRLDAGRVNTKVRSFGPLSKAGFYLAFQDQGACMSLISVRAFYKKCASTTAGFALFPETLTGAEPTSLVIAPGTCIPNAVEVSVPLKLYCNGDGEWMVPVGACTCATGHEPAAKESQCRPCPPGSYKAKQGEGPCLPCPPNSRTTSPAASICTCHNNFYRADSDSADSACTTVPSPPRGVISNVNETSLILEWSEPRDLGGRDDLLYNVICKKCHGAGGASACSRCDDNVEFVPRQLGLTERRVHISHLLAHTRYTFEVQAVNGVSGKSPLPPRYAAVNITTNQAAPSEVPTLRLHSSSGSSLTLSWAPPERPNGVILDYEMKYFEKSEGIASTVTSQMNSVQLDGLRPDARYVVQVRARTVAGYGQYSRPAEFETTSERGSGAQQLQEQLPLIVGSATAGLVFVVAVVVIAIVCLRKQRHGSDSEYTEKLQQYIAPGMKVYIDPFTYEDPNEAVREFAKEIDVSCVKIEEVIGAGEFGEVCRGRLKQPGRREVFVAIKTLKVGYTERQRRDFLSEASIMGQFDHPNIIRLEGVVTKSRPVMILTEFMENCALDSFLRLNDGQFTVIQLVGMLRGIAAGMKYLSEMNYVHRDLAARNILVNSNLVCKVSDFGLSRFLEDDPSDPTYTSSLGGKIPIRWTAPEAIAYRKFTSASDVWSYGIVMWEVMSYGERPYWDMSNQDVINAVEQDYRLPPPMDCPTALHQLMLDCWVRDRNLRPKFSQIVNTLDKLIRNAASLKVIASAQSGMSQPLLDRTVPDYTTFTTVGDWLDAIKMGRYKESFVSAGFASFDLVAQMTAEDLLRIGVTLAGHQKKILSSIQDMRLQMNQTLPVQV
To be noted: at 1 µM.

Experiment [5] addresses T3, Ephrin type-B receptor 3 (Homo sapiens). To be noted: at 10 µM.
Experiment [6] concerns the target T4, Ephrin type-B receptor 4 (Homo sapiens) (UniProt P54760).
T4 sequence (whole entry): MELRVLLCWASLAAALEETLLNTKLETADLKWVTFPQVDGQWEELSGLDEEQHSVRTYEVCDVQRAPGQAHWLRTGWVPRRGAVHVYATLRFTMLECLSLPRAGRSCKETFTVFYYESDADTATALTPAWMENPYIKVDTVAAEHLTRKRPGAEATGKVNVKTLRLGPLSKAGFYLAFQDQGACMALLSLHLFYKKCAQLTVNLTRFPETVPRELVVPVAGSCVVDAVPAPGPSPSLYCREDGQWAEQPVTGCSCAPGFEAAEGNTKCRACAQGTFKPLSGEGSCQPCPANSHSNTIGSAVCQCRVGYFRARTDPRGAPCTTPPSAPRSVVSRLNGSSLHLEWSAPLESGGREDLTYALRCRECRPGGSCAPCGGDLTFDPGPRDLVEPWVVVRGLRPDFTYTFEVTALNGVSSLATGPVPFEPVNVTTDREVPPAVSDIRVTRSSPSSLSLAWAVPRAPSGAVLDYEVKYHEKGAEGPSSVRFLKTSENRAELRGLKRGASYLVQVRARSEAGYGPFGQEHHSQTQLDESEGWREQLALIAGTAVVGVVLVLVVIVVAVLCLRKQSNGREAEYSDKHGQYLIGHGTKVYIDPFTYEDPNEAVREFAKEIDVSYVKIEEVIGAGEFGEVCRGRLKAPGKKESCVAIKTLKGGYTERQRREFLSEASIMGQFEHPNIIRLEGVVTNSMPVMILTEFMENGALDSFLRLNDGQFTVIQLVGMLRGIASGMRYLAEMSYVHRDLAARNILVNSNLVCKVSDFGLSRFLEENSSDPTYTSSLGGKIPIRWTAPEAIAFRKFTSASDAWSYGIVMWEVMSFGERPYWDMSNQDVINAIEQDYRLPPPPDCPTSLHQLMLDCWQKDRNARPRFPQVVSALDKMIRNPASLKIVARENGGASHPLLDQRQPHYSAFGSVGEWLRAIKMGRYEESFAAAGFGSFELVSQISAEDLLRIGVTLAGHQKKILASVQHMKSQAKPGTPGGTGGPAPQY
The conditions noted are these: at 1 µM.

The target of experiment [7] is T4, Ephrin type-B receptor 4 (Homo sapiens). The conditions noted are these: at 10 µM.
In experiment [8] the target is Receptor tyrosine-protein kinase erbB-4 (Homo sapiens) (UniProt Q15303). To be noted: at 1 µM.
Sequence of Receptor tyrosine-protein kinase erbB-4 (Homo sapiens) (Q15303 whole entry): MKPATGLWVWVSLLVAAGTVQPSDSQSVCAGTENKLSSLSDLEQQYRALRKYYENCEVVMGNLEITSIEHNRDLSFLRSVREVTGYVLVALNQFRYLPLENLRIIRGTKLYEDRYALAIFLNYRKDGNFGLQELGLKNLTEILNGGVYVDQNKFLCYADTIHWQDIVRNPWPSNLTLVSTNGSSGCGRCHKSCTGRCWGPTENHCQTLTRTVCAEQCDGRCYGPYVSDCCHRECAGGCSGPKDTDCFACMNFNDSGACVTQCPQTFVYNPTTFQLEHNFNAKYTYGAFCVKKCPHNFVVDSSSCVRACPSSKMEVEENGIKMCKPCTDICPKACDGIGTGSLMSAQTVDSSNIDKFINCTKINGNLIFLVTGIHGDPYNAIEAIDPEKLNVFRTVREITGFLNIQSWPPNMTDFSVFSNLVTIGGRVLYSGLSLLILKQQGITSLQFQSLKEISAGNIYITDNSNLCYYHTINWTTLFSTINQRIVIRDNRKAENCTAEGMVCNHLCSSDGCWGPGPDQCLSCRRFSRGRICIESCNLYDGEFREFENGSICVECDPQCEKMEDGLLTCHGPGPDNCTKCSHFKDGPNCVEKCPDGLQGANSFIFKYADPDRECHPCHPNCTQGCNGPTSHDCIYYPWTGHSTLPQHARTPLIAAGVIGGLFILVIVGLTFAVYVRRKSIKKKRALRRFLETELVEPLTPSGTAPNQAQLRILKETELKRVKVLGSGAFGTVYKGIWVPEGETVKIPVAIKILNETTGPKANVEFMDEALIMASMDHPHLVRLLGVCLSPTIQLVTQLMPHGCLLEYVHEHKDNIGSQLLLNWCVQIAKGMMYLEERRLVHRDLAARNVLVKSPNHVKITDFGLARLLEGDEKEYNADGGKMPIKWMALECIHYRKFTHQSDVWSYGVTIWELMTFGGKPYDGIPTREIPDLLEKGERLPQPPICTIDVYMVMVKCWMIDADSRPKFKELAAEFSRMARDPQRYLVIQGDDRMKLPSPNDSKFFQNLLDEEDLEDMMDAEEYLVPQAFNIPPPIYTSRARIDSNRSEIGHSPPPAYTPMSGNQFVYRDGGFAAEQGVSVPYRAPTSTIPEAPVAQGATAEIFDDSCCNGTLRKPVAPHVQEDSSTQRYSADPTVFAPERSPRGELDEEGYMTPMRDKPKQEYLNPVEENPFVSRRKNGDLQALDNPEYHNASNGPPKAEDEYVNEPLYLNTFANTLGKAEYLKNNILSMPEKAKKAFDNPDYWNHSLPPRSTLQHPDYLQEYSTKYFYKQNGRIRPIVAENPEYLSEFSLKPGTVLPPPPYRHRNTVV
The target is the same in experiment [9]. The conditions noted are these: at 10 µM.
Experiment [10] has as its target Focal adhesion kinase 1 (Homo sapiens) (UniProt Q05397). To be noted: at 1 µM.

Sequence of Focal adhesion kinase 1 (Homo sapiens) (Q05397 2-1052 limits assumed): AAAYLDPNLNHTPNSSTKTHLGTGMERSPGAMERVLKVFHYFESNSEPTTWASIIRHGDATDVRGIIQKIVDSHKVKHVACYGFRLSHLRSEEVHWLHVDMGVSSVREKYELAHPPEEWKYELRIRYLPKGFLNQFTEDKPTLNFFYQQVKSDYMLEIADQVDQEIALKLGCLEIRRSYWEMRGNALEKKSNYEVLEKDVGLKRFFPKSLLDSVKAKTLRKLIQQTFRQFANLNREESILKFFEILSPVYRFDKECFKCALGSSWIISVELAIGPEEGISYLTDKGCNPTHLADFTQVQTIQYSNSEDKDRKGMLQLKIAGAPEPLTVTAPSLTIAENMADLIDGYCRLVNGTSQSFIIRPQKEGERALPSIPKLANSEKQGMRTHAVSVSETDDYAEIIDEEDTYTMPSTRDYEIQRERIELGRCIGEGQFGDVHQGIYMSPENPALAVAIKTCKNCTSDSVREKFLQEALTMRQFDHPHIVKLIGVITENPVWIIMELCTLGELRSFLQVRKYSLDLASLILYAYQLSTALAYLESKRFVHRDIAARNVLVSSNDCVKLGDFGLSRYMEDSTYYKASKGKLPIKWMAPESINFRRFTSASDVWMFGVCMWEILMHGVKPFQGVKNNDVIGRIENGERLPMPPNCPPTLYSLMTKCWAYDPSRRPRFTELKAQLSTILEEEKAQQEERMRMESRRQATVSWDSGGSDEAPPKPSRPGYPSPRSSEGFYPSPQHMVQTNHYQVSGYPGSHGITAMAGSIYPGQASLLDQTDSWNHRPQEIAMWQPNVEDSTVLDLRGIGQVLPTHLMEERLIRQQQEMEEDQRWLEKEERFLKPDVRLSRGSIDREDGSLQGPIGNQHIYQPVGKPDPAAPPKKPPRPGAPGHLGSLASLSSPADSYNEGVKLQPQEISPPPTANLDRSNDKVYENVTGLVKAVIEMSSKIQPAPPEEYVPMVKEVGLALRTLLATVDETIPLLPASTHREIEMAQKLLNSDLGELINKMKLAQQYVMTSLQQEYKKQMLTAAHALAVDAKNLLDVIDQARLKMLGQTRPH

As a reminder, the residual activity is the signal under treatment as a percentage of the control signal. In the case of `CNc1cc2c(Nc3cccc(Br)c3)ncnc2cn1`, the residual activity in experiment [1] is 62%; in experiment [2], 94%; in experiment [3] it was 62%; in experiment [4] it was 95% (inactive); in [5] it was 120%; in experiment [6], 63%. Moreover, the residual activity in experiment [7] came to 13%; in [8], 42%; in experiment [9], 31%; in experiment [10] it was 107%.
